Measured values published in PubChem BioAssay (Tox21).
A number with no mark means an inactive call. Inconclusive results are not listed. A call without a number means that no potency is given here. The source made the active and inactive calls. Unless noted, calls come from the whole dose curve; as a rule, active = well fitted curve in the direction sought with a large enough effect in the repeat runs; inconclusive = weak or mixed curves; inactive = no such curve, though single readings can be large; an effect the other way counts as inactive or inconclusive.

Key:
[1] = qHTS assay to identify small molecule agonists of H2AX (AID 1224845; active = well fitted activation curve with a large enough effect in the signal ratio in the repeat runs, not every such curve was filed as active; the % refers to the signal ratio; note: potency is the fitted concentration of half-maximal effect)
Procedure, shortened: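 Wild-type CHO-K1 cells plated overnight, then exposed 3 hr at 37C to compounds at 15 concentrations (0.76% DMSO). Lysed, then HTRF anti-pH2AX(S139)-cryptate/anti-H2AX-d2 detection after 24 hr at room temperature; emissions 665 and 620 nm.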

[2] = qHTS assay to identify small molecule agonists of the hypoxia (HIF-1) signaling pathway (AID 1224846; active = well fitted activation curve with a large enough effect in the signal ratio in the repeat runs, not every such curve was filed as active; the % refers to the signal ratio)
Procedure, shortened: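 HRE-bla ME-180 cells (beta-lactamase reporter under hypoxia response element) were plated at 2,000 cells/well in medium with 0.5% dialyzed FBS, rested 5 hrs, then given compounds in DMSO for 17 hrs at 37C, 5% CO2. Reporter induction was read with CCF4-AM FRET substrate.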

[3] = qHTS RealTime-Glo MT Cell Viability Assay in HEK293 cells - 32 hour (AID 1224868); note: nearly all actives have a fitted effect of over 50% in size; note: potency is the fitted concentration of half-maximal effect
Procedure, shortened: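 Luminescence generated by NanoLuc from substrate produced by living HEK293 cells served as the viability signal. Each value reflects the reading at its stated time point during continuous 40 h compound exposure at 37 C.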

[4] = A CellTox Green Cytotoxicity Assay to monitor cytotoxicity in HEK293 cells - 0 hour (AID 1224869); note: nearly all actives have a fitted effect of over 50% in size; note: potency is the fitted concentration of half-maximal effect
Procedure, shortened: (§1)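 HEK293 cells premixed with CellTox Green dye were seeded at 600 cells/well and left 5 h at 37 C/5% CO2 before pin transfer of 23 nL compound in DMSO. Fluorescence from dye bound to dead-cell DNA was read during 40 h treatment.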

[5] = qHTS RealTime-Glo MT Cell Viability Assay in HepG2 cells - 40 hour (AID 1224870); note: nearly all actives have a fitted effect of over 50% in size; note: potency is the fitted concentration of half-maximal effect
Procedure, shortened: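 HepG2 cells mixed with RealTime-Glo MT reagents (NanoLuc plus cell-permeant prosubstrate) were seeded at 600 cells/well, incubated 5 h at 37 C/5% CO2, then pinned with compounds in DMSO; nonlytic luminescence tracked viability during 40 h treatment.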

[6] = qHTS assay to identify small molecule agonists of H2AX - cell viability counter screen (AID 1224847; calls by dose curve; note: nearly all actives have a fitted effect of over 30% in size; note: potency is the fitted concentration of half-maximal effect)
Procedure, shortened: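 Read-out: CellTiter-Glo luminescence, 30 min RT. Cells: wild-type CHO-K1, 1000/well, 10% FBS, plated overnight at 37C. Treatment: 15 concentrations, 3 hr, 37C, 0.76% DMSO.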

[7] = qHTS RealTime-Glo MT Cell Viability Assay in HepG2 cells - 24 hour (AID 1224867); note: nearly all actives have a fitted effect of over 50% in size; note: potency is the fitted concentration of half-maximal effect
Procedure, shortened: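 Tox21 10K library screened in qHTS format on HepG2 cells carrying RealTime-Glo reagents. Compounds were added after a 5 h preincubation, and the luminescent signal from continuous culture was measured repeatedly during 40 h treatment.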

[8] = A CellTox Green Cytotoxicity Assay to monitor cytotoxicity in HEK293 cells - 40 hour (AID 1224871); note: nearly all actives have a fitted effect of over 45% in size; note: potency is the fitted concentration of half-maximal effect
Procedure, shortened: as §1

[9] = qHTS assay to identify small molecule agonists of the estrogen related receptor (ERR) signaling pathway from Tox21 library (AID 1224849; calls by dose curve; note: nearly all actives have a fitted effect of over 15% in size); details: ERR reporter cell line, ONE-Glo luciferase, 18 h; at 92.4 µM (top of the series) unless noted
Procedure, shortened: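 ERR reporter cell line (NTP) seeded, rested 6 h at 37 C/5% CO2, then pinned with Tox21 compounds in DMSO. After 18 h at 37 C, ONE-Glo luciferase luminescence was read following 30 min at room temperature.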

[10] = qHTS assay to identify small molecule antagonists of the estrogen related receptor (ERR) signaling pathway from Tox21 library (AID 1224848); note: nearly all actives have a fitted effect of over 50% in size; note: potency is the fitted concentration of half-maximal effect
Procedure, shortened: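 Screening used an ERR reporter line supplied by NTP, exposed for 18 h at 37 C to library compounds delivered in DMSO. Signal was luciferase luminescence developed with ONE-Glo at room temperature for 30 min.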

O=C(c1ccc(O)cc1)c1ccc(Cl)cc1
Potency [1]: inactive
outcome [2]: inactive
Potency [3]: 25.1 µM (active)
Potency [4]: inactive
Potency [5]: inactive

C[C@@H]1C[C@H]2[C@@H]3CCC4=CC(=O)C=C[C@]4(C)[C@@]3(F)[C@@H](O)C[C@]2(C)[C@@]1(O)C(=O)CO
Potency [1]: inactive
Potency [6]: inactive
Potency [7]: inactive
Potency [4]: inactive
Potency [8]: inactive

Cc1nc2ccccn2c(=O)c1CCN1CCC(C(=O)c2ccc(F)cc2)CC1
Potency [1]: inactive
Potency [6]: inactive
activity change, positive = activation [9]: -25.4% [at 42.5 µM]
Potency [3]: 7.56 µM (active)
Potency [4]: inactive
Potency [5]: inactive
Potency [8]: inactive

O=C(O)Cc1ccc(-c2ccccc2)cc1
Potency [1]: inactive
Potency [6]: inactive
Potency [10]: inactive
activity change, positive = activation [9]: 1.1% [at 42.5 µM]
Potency [7]: inactive
Potency [3]: inactive
Potency [4]: inactive
Potency [5]: inactive
Potency [8]: inactive

CNC(=S)NC
Potency [1]: inactive
Potency [6]: inactive
Potency [4]: inactive
Potency [5]: inactive
Potency [8]: inactive

C[N+]1(C)CCC(=C(c2ccccc2)c2ccccc2)CC1
Potency [1]: inactive
Potency [6]: inactive
Potency [10]: inactive
activity change, positive = activation [9]: -2% [at 42.5 µM]
Potency [7]: inactive
Potency [3]: inactive
Potency [4]: inactive
Potency [5]: inactive

COC(=O)CC(=O)C(C)(C)C
Potency [1]: inactive
Potency [6]: inactive
Potency [4]: inactive
Potency [8]: inactive

C[C@@H]1C[C@H]2[C@@H]3CCC4=CC(=O)C=C[C@]4(C)[C@@]3(F)[C@@H](O)C[C@]2(C)[C@H]1C(=O)CO
Potency [1]: inactive
Potency [6]: inactive
Potency [7]: inactive
Potency [3]: inactive
Potency [4]: inactive
Potency [5]: inactive
Potency [8]: inactive

CNCCCC1c2ccccc2C=Cc2ccccc21
Potency [1]: inactive
Potency [6]: inactive
activity change, positive = activation [9]: -23.5% [at 42.5 µM]
Potency [7]: 21.3 µM (active)
Potency [4]: inactive

CC(C)(C)CC(C)(C)c1ccc(OCCO)cc1
Potency [1]: inactive
Potency [6]: 100 µM (active)
Potency [10]: 3.83 µM (active)
activity change, positive = activation [9]: -58.8%
Potency [3]: 5.46 µM (active)
Potency [4]: inactive
Potency [5]: inactive
Potency [8]: 48.7 µM (active)

CC[C@H](NC(=O)c1cc(F)ccc1NS(=O)(=O)c1cccc2cccnc12)c1ccccc1
Potency [1]: inactive
Potency [6]: inactive
Potency [10]: 32.5 µM (active)
activity change, positive = activation [9]: -48.4%
Potency [7]: 52 µM (active)
Potency [4]: inactive
Potency [5]: 52 µM (active)
Potency [8]: inactive

CCn1nc(C)c2c1C(=O)NCC(c1ccc(O)cc1)=N2
Potency [1]: inactive
outcome [2]: inactive
Potency [7]: inactive
Potency [3]: inactive
Potency [4]: inactive
Potency [5]: inactive
Potency [8]: inactive

CCN(CC)CCNC(=O)c1ccc(NC(C)=O)cc1
Potency [1]: inactive
Potency [6]: inactive
Potency [7]: inactive
Potency [3]: inactive
Potency [4]: inactive
Potency [5]: inactive
Potency [8]: inactive

CCc1nn(CCCN2CCN(c3cccc(Cl)c3)CC2)c(=O)n1CCOc1ccccc1
Potency [1]: inactive
outcome [2]: inactive
Potency [3]: 8.49 µM (active)
Potency [4]: inactive

O=C(CCCN1CCC(O)(c2ccc(Br)cc2)CC1)c1ccc(F)cc1
Potency [1]: inactive
Potency [6]: inactive
Potency [3]: 9.52 µM (active)
Potency [4]: inactive
Potency [8]: inactive

CCn1cc(C(=O)O)c(=O)c2cc(F)c(N3CCNCC3)nc21
Potency [1]: inactive
Potency [6]: inactive
Potency [3]: inactive
Potency [4]: inactive
Potency [5]: inactive
Potency [8]: inactive

COC(OC)(C(=O)c1ccccc1)c1ccccc1
Potency [1]: inactive
outcome [2]: inactive
Potency [10]: inactive
activity change, positive = activation [9]: -3.37%
Potency [3]: inactive
Potency [4]: inactive
Potency [8]: inactive

CSc1ccc(Oc2ccc(S(N)(=O)=O)cc2CN(C)C)cc1C
Potency [1]: inactive
outcome [2]: inactive
Potency [10]: 5.45 µM (active)
activity change, positive = activation [9]: -34.7%
Potency [3]: 43.6 µM (active)
Potency [4]: inactive
Potency [5]: inactive
Potency [8]: inactive

CCNC(=O)N1CCN(CCCC(c2ccc(F)cc2)c2ccc(F)cc2)CC1
Potency [1]: inactive
Potency [6]: inactive
Potency [10]: 7.5 µM (active)
activity change, positive = activation [9]: -50.1% [at 42.5 µM]
Potency [7]: inactive
Potency [3]: 16.9 µM (active)
Potency [4]: inactive
Potency [5]: inactive

C=CCNc1nc(NCC=C)nc(N2CCN(C(c3ccc(F)cc3)c3ccc(F)cc3)CC2)n1
Potency [1]: inactive
outcome [2]: inactive
Potency [7]: inactive
Potency [3]: inactive
Potency [4]: inactive
Potency [5]: inactive
Potency [8]: inactive

O=C(Nc1ccc([N+](=O)[O-])cc1)Nc1ccc([N+](=O)[O-])cc1
Potency [1]: inactive
outcome [2]: inactive
Potency [3]: 7.56 µM (active)
Potency [4]: inactive
Potency [5]: inactive

OC(CCCN1CCCCC1)(c1ccccc1)c1ccccc1
Potency [1]: inactive
Potency [6]: inactive
Potency [10]: inactive
activity change, positive = activation [9]: 2.99% [at 42.5 µM]
Potency [3]: inactive
Potency [4]: inactive
Potency [5]: inactive
Potency [8]: inactive

CCc1cccc(N(C)C(N)=Nc2cccc3ccccc23)c1
Potency [1]: inactive
outcome [2]: inactive
Potency [7]: inactive
Potency [4]: inactive
Potency [5]: inactive
Potency [8]: inactive

CCCCN(CCCC)CCCOC(=O)c1ccc(N)cc1
Potency [1]: inactive
Potency [6]: inactive
Potency [7]: inactive
Potency [3]: inactive
Potency [4]: inactive
Potency [5]: inactive

CN(C(=O)C(Cl)Cl)c1ccc(OC(=O)c2ccco2)cc1
Potency [1]: inactive
Potency [6]: inactive
Potency [7]: inactive
Potency [3]: inactive
Potency [4]: inactive
Potency [8]: inactive

CCOC(=O)CC(=O)C(=O)OCC
Potency [1]: inactive
outcome [2]: inactive
Potency [10]: 27.3 µM (active)
activity change, positive = activation [9]: -57.1%
Potency [3]: 49 µM (active)
Potency [4]: inactive
Potency [5]: inactive

O=C(CCCN1CCN(c2ccc(F)cc2)CC1)NC1c2ccccc2CSc2ccccc21 (stereo not drawn)
Potency [1]: inactive
outcome [2]: inactive
Potency [3]: 19 µM (active)
Potency [4]: inactive
Potency [8]: inactive

CCCCCCCCCCCCCCC[C@H](O)[C@@H](N)CO
Potency [1]: inactive
Potency [6]: 49.2 µM (active)
Potency [4]: 19 µM (active)
Potency [8]: 23.9 µM (active)

CCCCCCCCCCCC[N+](C)(C)CC(=O)[O-]
Potency [1]: inactive
outcome [2]: inactive
Potency [7]: inactive
Potency [3]: inactive
Potency [4]: inactive
Potency [5]: inactive

O=C(O)C(Cc1cc(I)c(O)c(I)c1)c1ccccc1 (stereo not drawn)
Potency [1]: inactive
Potency [6]: inactive
Potency [7]: inactive
Potency [3]: inactive
Potency [4]: inactive
Potency [8]: inactive

O=C(OCCOCCO)c1ccccc1Nc1cccc(C(F)(F)F)c1
Potency [1]: inactive
outcome [2]: inactive
Potency [7]: inactive
Potency [4]: inactive
Potency [5]: inactive

CCCCC(=O)O[C@]1(C(=O)CO)[C@@H](C)C[C@H]2[C@@H]3CCC4=CC(=O)C=C[C@]4(C)[C@@]3(F)[C@@H](O)C[C@@]21C
Potency [1]: 113 µM (active)
outcome [2]: inactive
Potency [10]: 54.5 µM (active)
activity change, positive = activation [9]: -45.4%
Potency [4]: inactive
Potency [5]: inactive
Potency [8]: 54.9 µM (active)

Cc1ccccc1N1C(=O)c2cc(S(N)(=O)=O)c(Cl)cc2NC1C (stereo not drawn)
Potency [1]: inactive
Potency [6]: inactive
Potency [7]: inactive
Potency [3]: inactive
Potency [4]: inactive
Potency [5]: inactive
Potency [8]: inactive

Nc1ccc(C(=O)OCCCOC(=O)c2ccc(N)cc2)cc1
Potency [1]: inactive
outcome [2]: inactive
Potency [7]: inactive
Potency [3]: 43.6 µM (active)
Potency [4]: inactive
Potency [5]: inactive

O=C(O)c1cccnc1C(=O)O
Potency [1]: inactive
Potency [6]: inactive
Potency [7]: inactive
Potency [4]: inactive
Potency [5]: inactive
Potency [8]: inactive

CC(=N\O)/C(C)=N/O
Potency [1]: inactive
Potency [6]: inactive
Potency [7]: inactive
Potency [3]: inactive
Potency [4]: inactive
Potency [5]: inactive
Potency [8]: inactive

CCOC(=N)CC(=O)OCC
Potency [1]: inactive
Potency [6]: inactive
Potency [7]: inactive
Potency [3]: inactive
Potency [4]: inactive
Potency [5]: inactive
Potency [8]: inactive

O=c1[nH]c2ccc(S(=O)CCN3CCC(Cc4ccc(F)cc4)CC3)cc2o1 (stereo not drawn)
Potency [1]: inactive
outcome [2]: inactive
activity change, positive = activation [9]: -29.7%
Potency [7]: inactive
Potency [4]: inactive
Potency [5]: inactive
Potency [8]: inactive

OCCSc1ccccc1
Potency [1]: inactive
Potency [6]: inactive
Potency [7]: inactive
Potency [3]: inactive
Potency [4]: inactive
Potency [5]: inactive
Potency [8]: inactive

CC1=NN(c2ccc(C(=O)O)cc2)C(=O)C1
outcome [2]: inactive
Potency [6]: inactive
Potency [7]: inactive
Potency [3]: inactive
Potency [4]: inactive
Potency [5]: inactive
Potency [8]: inactive

CCCCCCCCCCCC[N+](C)(C)CCCS(=O)(=O)[O-]
outcome [2]: inactive
Potency [6]: inactive
Potency [7]: inactive
Potency [3]: inactive
Potency [4]: inactive
Potency [5]: inactive

CCCCCCCC/C=C\CCCCCCCC(=O)OC(CO)CO
outcome [2]: inactive
Potency [6]: inactive
Potency [7]: inactive
Potency [3]: inactive
Potency [4]: inactive
Potency [5]: inactive
Potency [8]: inactive
